Compound activity: PubChem BioAssay, several laboratories
An excerpt weighted towards active compounds, which were near 4.4% of everything screened.
PfHsp90 yeast 2 – inhibits growth of yeast expressing Plasmodium falciparum Hsp90. S. cerevisiae expressing PfHsp90, BacTiter-Glo ATP, 48 h; yeast lacking PDR1 and PDR3 efflux regulators. inhibition, % at 9.4 µM. 310,000 tested, 0.32% active. AID 504621;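 active = every replicate shows inhibition above about 80%, whatever the replicate mean, limit read from the data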;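 note: 0% = DMSO neutral controls and 100% = 20 µM radicicol positive controls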
SKKanGAS inh – SKKanGAS growth inhibition. S. pyogenes SKKanGAS, kanamycin growth, BacTiter-Glo, 6 h. inhibition, % at 7.5 µM. 300,000 tested, 1.3% active. AID 1662;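 active = mean replicate score, as percent of positive control median, at least 50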;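 note: strain carries kanamycin resistance gene driven by streptokinase promoter and grows in 40 µg/ml kanamycin; loss of luminescence reflects streptokinase promoter inhibition or plain growth inhibition; 0% = median of DMSO wells and 100% = positive control at its reference dose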
tim10-1 inh – tim10-1 yeast growth inhibition | inhibition, % at 20 µM | 330,000 tested, 2.2% active | AID 463190 | S. cerevisiae tim10-1 ts strain growth, BacTiter-Glo, 24 h;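 active = inhibition of at least 40%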;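 note: mutant grown at 25 °C; 0% = DMSO wells with yeast and 100% = wells holding no yeast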
TIM10 inh – TIM10 yeast growth inhibition. inhibition, % at 10 µM. AID 463195. 330,000 tested, 1.4% active. S. cerevisiae TIM10 strain growth, BacTiter-Glo luminescence, 24 h;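 active = inhibition of 40% or more at the single tested concentration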;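 note: wild-type TIM10 isogenic control strain grown at permissive 25 °C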
tim23-1 inh – growth inhibitors of tim23-1 mutant yeast | S. cerevisiae tim23-1 growth, BacTiter-Glo luminescence, 24 h | inhibition, % at 20 µM | 330,000 tested, 1.3% active;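 active = growth inhibition of the mutant yeast at or above 50%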;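 note: temperature-sensitive mutant grown at 25 °C; plate controls were DMSO-treated mutant yeast for no effect and medium wells lacking yeast for full effect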
tim10-1 conf – confirmation of tim10-1 mutant yeast growth inhibitors | S. cerevisiae tim10-1 ts strain growth, BacTiter-Glo, 24 h | inhibition, % at 20 µM | 7,400 tested, 56% active | AID 463213 | shares compounds with tim10-1 inh;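 active = inhibition of yeast growth at or above a set limit in either of two repeat tests at 20 µM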;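 note: tim10-1 mutant grown at permissive 25 °C to find synthetic lethal compounds; 0% = DMSO yeast wells and 100% = medium wells without yeast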
tim10 confirm – confirmation of TIM10 yeast growth inhibitors; shares compounds with TIM10 inh; S. cerevisiae tim10 strain growth, BacTiter-Glo luminescence, 24 h; inhibition, % at 10 µM; 4,600 tested, 63% active; AID 463215;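 active = inhibition of yeast growth at or above a set limit in either of two replicates at 10 µM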;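 note: this counterscreen used the strain with wild-type TIM10; 0% = yeast with DMSO and 100% = medium wells lacking yeast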
tim23-1 conf – confirmation of tim23-1 mutant yeast growth inhibitors. shares compounds with tim23-1 inh. S. cerevisiae tim23-1 growth, BacTiter-Glo luminescence, 24 h. inhibition, % at 20 µM. 4,400 tested, 83% active;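 active = inhibition above about 39% in either of two replicate wells at 20 µM, limit read from the data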;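 note: temperature-sensitive tim23-1 mutant grown at 25 °C; 0% = DMSO wells with yeast and 100% = medium wells without yeast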
Active calls of the source: *; x = no result shown.

SMILES	PfHsp90 yeast 2	SKKanGAS inh	tim10-1 inh	TIM10 inh	tim23-1 inh	tim10-1 conf	tim10 confirm	tim23-1 conf
CCN(CC)c1nc(-c2ccccn2)nc(-c2ccccc2)c1C#N	-73	37	58*	60*	58*	51*	65*	53*
Cc1c(-c2ccccc2)c(-c2ccc(OCCN(C)C)cc2)n2ccccc12	-14	x	x	x	x	x	x	x
O=C(NCCc1ccccc1)C(=O)c1c(-c2ccccc2)cc2ccccn12	-39	-5	51*	27	53*	36*	x	54*
Cc1nn(C)c(C(=O)Sc2cccc(Cl)c2)c1[N+](=O)[O-]	-10	-9	47*	32	61*	65*	x	84*
O=C(CCc1ccccc1)OCCOC(=O)CCc1ccccc1	-3	15	-4	2	9	x	x	x
O=C(c1cc(-c2ccncc2)nc2ccc(Cl)cc12)N1CCN(Cc2ccc3c(c2)OCO3)CC1	-12	11	8	22	-12	x	x	x
N#CC1=C(N)OC(c2ccccc2)=C(C#N)C1c1ccc2c(c1)OCO2 (stereo not drawn)	-35	-2	62*	82*	72*	56*	71*	75*
C[C@@H]1CC=C[C@H]2[C@H]1C(=O)N(Cc1ccccc1)[C@H]2c1ccc2ccccc2c1Br	-38	57*	69*	65*	64*	73*	56*	71*
NNc1nc(-c2ccccc2Cl)nc2sc3c(c12)CCCC3	-5	5	58*	30	63*	20	x	55*
O=C1c2ccccc2C(=O)N1CCCCc1cn(C[C@H]2CC[C@@H]([C@@H]3CC[C@H](Cn4cc(CCCCN5C(=O)c6ccccc6C5=O)nn4)O3)O2)nn1	x	x	-9	-1	0	x	x	x
O=c1[nH]nnc2cc(Cl)ccc12	22	x	x	x	x	x	x	x
COc1ccc(O)c(/C=N/NC(=S)NCCc2ccccc2)c1	-88	1	27	23	10	x	x	x
O=C(NN1CCCCC1)c1cnn2c(C(F)F)cc(-c3ccccc3)nc12	-10	8	-7	-9	-11	x	x	x
CCCCCCCCNS(=O)(=O)CCNC1CC1	-11	x	x	x	x	x	x	x
O=[N+]([O-])c1cnc(Nc2ccc(Cl)cn2)c([N+](=O)[O-])c1	-41	11	73*	50*	73*	69*	33*	81*
CCOc1ccc(S(=O)(=O)NCc2ccccn2)cc1NC(=O)c1ccccc1F	9	2	-1	8	-1	x	x	x
C=CCNC(=O)/C(C#N)=C/c1cc(Br)ccc1OC	-10	-16	78*	83*	88*	84*	91*	71*
O=S(=O)(c1ccc(Br)cc1Cl)N1CCN(CCO)CC1	-28	-15	0	-1	-9	x	x	x
CCCCN1C(=O)C(C(=O)OCC)CC2=C1CCCC2=O (stereo not drawn)	-3	x	x	x	x	x	x	x
C=CCn1c(O)c(/C=C2\C=NN=C2c2ccccc2)sc1=S	-19	11	43*	25	51*	35*	x	51*
COc1ccc(OC)c(NC(=O)Nc2c(O)ccc3ccccc23)c1	18	9	15	15	16	x	x	x
CC1=NN2C(=N)/C(=C\c3cc(C)n(-c4ccccc4)c3C)C(=O)N=C2S1	-57	10	-8	-1	-1	x	x	x
CCCCCc1ccc(CC(=O)Nn2c(C)nc3ccccc3c2=O)cc1	-7	5	60*	7	52*	48*	x	69*
Cc1cc(C)c(CN2CCN(C(=O)Cn3cnc4c(OCc5ccccc5)ncnc43)CC2)c(C)c1	16	x	-16	-8	24	x	x	x
C=C1CCc2c([nH]c3ccc(OCC(C)C)cc23)C1=O	-8	-4	47*	38	59*	23	x	57*
SMILES	PfHsp90 yeast 2	SKKanGAS inh	tim10-1 inh	TIM10 inh	tim23-1 inh	tim10-1 conf	tim10 confirm	tim23-1 conf
CC1CN(CCc2ccccc2)c2nc3c(c(=O)n(C)c(=O)n3C)n2C1 (stereo not drawn)	8	2	15	7	13	x	x	x
COc1ccccc1C(=O)NNC(=O)c1ccc(C)cc1	-2	-2	12	11	20	x	x	x
COc1ccc(C(=O)NC(=S)Nc2ccccc2N2CCOCC2)cc1[N+](=O)[O-]	-6	-3	6	2	-1	x	x	x
O=C1CC(c2ccccc2)CC(O)=C1C=Nc1cccc(Cl)c1 (stereo not drawn)	105*	3	89*	90*	85*	79*	94*	85*
COc1cccc(NC=C2C(=O)OC3(CCCCC3)OC2=O)c1	-6	4	66*	58*	74*	70*	72*	74*
Cn1nc(C(=O)NNC(=O)C(CCC(N)=O)NS(=O)(=O)c2ccc(Cl)cc2)c2ccccc2c1=O (stereo not drawn)	2	x	6	4	8	x	x	x
O=C(COc1ccc2c(c1)OCO2)NCc1cccs1	-11	x	10	8	13	x	x	x
CCc1ccccc1NC1Nc2cc(C)nn2S1 (stereo not drawn)	-36	-12	27	7	27	x	x	x
NNc1nc(-c2ccccc2)c2cc(Br)ccc2n1	3	65*	44*	56*	62*	48*	30	28
O=[N+]([O-])c1cnc(Sc2ccncn2)s1	103*	18	47*	82*	68*	49*	95*	53*
Cc1ccc(OCCn2c(SCCO)nc3c(N)ncnc32)cc1	-6	-3	-2	5	-12	x	x	x
COc1cccc(-c2ncc3ccccc3c2COC(=O)c2ccc(F)cc2)c1	21	x	-27	-26	9	x	x	x
Nc1ccc(NC(=O)c2cccs2)c(Cl)c1	-19	-2	10	3	7	x	x	x
N#Cc1cc(N)ccc1Sc1ccc(Cl)cc1	-16	0	55*	4	69*	31*	x	48*
O=[N+]([O-])c1cc(S(=O)(=O)C(F)(F)F)ccc1Sc1nc2ccccc2[nH]1	-16	99*	60*	58*	68*	48*	51*	59*
O=C(CSc1nc2ccccc2c(=O)n1-c1ccc(F)cc1)NCc1ccco1	21	7	21	14	19	x	x	x
Cc1cccc(NC(=O)COC(=O)c2cc3ccccc3oc2=O)c1	-16	-3	-6	3	-2	x	x	x
O=C(CC1C(=O)N(c2ccccc2)C(=S)N1c1ccccc1)c1ccccc1 (stereo not drawn)	5	-2	47*	49*	52*	42*	40*	53*
O=C(COC(=O)c1ccc2c(c1[N+](=O)[O-])C(=O)c1ccccc1C2=O)NC1CC1	-43	x	80*	60*	76*	64*	46*	73*
CC(=O)N1CCc2cc(S(=O)(=O)CCC(=O)N(C)c3cc(C)ccc3C)ccc21	0	1	4	11	9	x	x	x
O=C(/C=C/c1ccccc1O)c1ccco1	20	-9	44*	40	52*	35*	x	50*
